Measured values taken from PubChem BioAssay (NCATS).
A number with no mark means an inactive call. Results filed as inconclusive are left out. Where a call stands in place of a potency, no number is given. The source made the active and inactive calls. The call rests on the fitted dose curve; in most records, active means well fitted curve in the direction sought with a large enough effect; inconclusive means small, poorly fitted or top-dose-only effect, or another doubt; inactive means no such curve, though single readings can be large; an effect the other way counts as inactive or inconclusive.

How the values were obtained:
[1] = biological target: Phospholipid hydroperoxide glutathione peroxidase GPX4 (Homo sapiens) (UniProt P36969); experiment: Primary qHTS Assay for Inhibitors of Recombinant Selenoprotein Glutathione Peroxidase 4 (GPX4) (AID 1845192); further: nearly all actives have a fitted effect of over 65% in size
Sequence of Phospholipid hydroperoxide glutathione peroxidase GPX4 (Homo sapiens) (P36969 whole entry, looked up): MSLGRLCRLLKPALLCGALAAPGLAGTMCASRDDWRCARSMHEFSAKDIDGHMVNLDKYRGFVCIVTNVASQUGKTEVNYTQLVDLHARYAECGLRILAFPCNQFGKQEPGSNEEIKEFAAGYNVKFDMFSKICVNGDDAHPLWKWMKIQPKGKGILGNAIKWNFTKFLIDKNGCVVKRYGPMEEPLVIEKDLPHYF
How it was run: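 NADPH consumption, followed by fluorescence at 340/450 nm between 0 and 15 min, reports GPX4 activity via coupled glutathione reductase (100 nM). Enzyme 200 nM was pre-exposed to compound 30 min; 0.5 mM cumene hydroperoxide and 1 mM GSH served as substrates.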

[2] = biological target: Luciferin 4-monooxygenase (Photinus pyralis) (UniProt P08659); experiment: Primary firefly luciferase (FLuc) qHTS assay for identification of artifact compounds. (AID 1845220); further: nearly all actives have a fitted effect of over 60% in size
How it was run: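 FLuc 10 nM; luciferin 10 uM; ATP 10 uM; Tris-acetate pH 7.6, Mg-acetate 10 mM; 15 min RT preincubation; 5 min reaction; luminescence.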

[3] = Primary fluorescence-based thiol-reactive (MSTI) qHTS assay for identification of artifact compounds. (AID 1845221); further: nearly all actives have a fitted effect of over 65% in size; further: potency means the concentration at half of the fitted maximal effect
How it was run: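 Probe: MSTI 4 uM, PBS pH 7.4, 2% DMSO. Incubation 1 h, RT, light-protected. Readout fluorescence 525/598 nm.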

[4] = tested on: Nanoluciferase (engineered Oplophorus gracilirostris luciferase); experiment: Primary Nanoluciferase (NLuc) qHTS assay for identification of artifact compounds. (AID 1845222);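 further: NLuc secreted into diluted conditioned medium of S16 cells; series mostly up to about 54 µM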
How it was run: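 NLuc from S16 cell medium (1:55) plus test compounds, 15 min, room temperature. Luminescence after Nano-Glo (1:100) addition, 5 min.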

[5] = Primary redox qHTS assay for identification of artifact compounds. (AID 1845223)
How it was run: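 Amplex Red (25 uM) and HRP (250 mU/mL) in HBSS, with compounds for 15 min, then 250 uM DTT for 30 min, room temperature, dark. Fluorescence 525/598 nm read; normalized to DMSO and 10 uM DA3003; Hill fit.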

For `CC1(C)CC2C(O)C3=C(CC(C)(O)C2C1)C(=O)OC3O` (stereo not given), the Potency [1] was “inactive”, the Potency [2] was “inactive” and the Potency [3] was “inactive”. For the same compound, the Potency [4] was “inactive” and the Potency [5] was “inactive”.

In the case of `CCOc1ccc(-c2ccc(Cn3c(CC(C)(C)C(=O)O)c(SC(C)(C)C)c4cc(OCc5ccc(C)cn5)ccc43)cc2)cn1`, the Potency [1] is reported as “inactive”, the Potency [2] is reported as “inactive” and the Potency [3] is reported as “inactive”. The Potency [4] was “inactive” and the Potency [5] was “inactive”.

In the case of `CC1NC(=O)C(Cc2c[nH]c3ccccc23)NC1=O` (stereo not given), the Potency [1] is reported as “inactive”, the Potency [2] is reported as “inactive” and the Potency [3] is reported as “inactive”. The Potency [4] was “inactive” and the Potency [5] was “inactive”.

With `COc1ccc(C[C@H](N)C(=O)N[C@H]2[C@@H](O)[C@H](n3cnc4c(N(C)C)ncnc43)O[C@@H]2CO)cc1` the Potency [1] was “inactive”, the Potency [2] was “inactive” and the Potency [3] was “inactive”. For the same compound, the Potency [4] was “inactive” and the Potency [5] was “inactive”.

For `COc1cc(/C=C/C(=O)OC2CC(OC(C)=O)C(OC(C)=O)C3C2CCC2C(=O)OC(c4ccoc4)CC23C)ccc1O[C@@H]1O[C@H](CO)[C@@H](O)[C@H](O)[C@H]1O` (stereo not given in full), the Potency [1] was “inactive”, the Potency [2] was “inactive” and the Potency [3] was “inactive”. The Potency [4] was “inactive” and the Potency [5] was “inactive”.

With `CC(=O)OCCC(C)CCC1C(C)(O)CCC2C(C)(C)CCCC21C` (stereo not given) the Potency [1] was “inactive”, the Potency [2] was “inactive” and the Potency [3] was “inactive”. For the same compound, the Potency [4] was “inactive” and the Potency [5] was “inactive”.

For `CC(CCC1C(C(=O)O)=CC(=O)CC1(C)C)O[C@@H]1O[C@H](CO)[C@@H](O)[C@H](O)[C@H]1O` (stereo not given in full), the Potency [1] was “inactive”, the Potency [2] was “inactive” and the Potency [3] was 5.85 µM (active). For the same compound, the Potency [4] was “inactive” and the Potency [5] was “inactive”.

In the case of `NC(Cc1c[nH]c2ccccc12)C(=O)NC(CCC(=O)O)C(=O)O` (stereo not given), the Potency [1] is reported as “inactive”, the Potency [2] is reported as “inactive” and the Potency [3] is reported as “inactive”. The Potency [4] was “inactive” and the Potency [5] was “inactive”.

For `CC(C)=CC/C=C(/C)[C@H]1CC[C@]2(C)[C@@H]1[C@H](O)CC1[C@@]3(C)CC[C@H](O)C(C)(C)[C@@H]3[C@@H](O[C@@H]3O[C@H](CO)[C@@H](O)[C@H](O)[C@H]3O[C@@H]3O[C@@H](C)[C@H](O)[C@@H](O)[C@H]3O)C[C@]12C` (stereo not given in full), the Potency [1] was “inactive”, the Potency [2] was “inactive” and the Potency [3] was “inactive”. The Potency [4] was “inactive” and the Potency [5] was “inactive”.

In the case of `CCNC(=O)CCC/C=C\C[C@@H]1[C@@H](/C=C/C(O)CCc2ccccc2)[C@@H](O)C[C@@H]1O` (stereo not given in full), the Potency [1] is reported as “inactive”, the Potency [2] is reported as “inactive” and the Potency [3] is reported as “inactive”. The Potency [4] was “inactive” and the Potency [5] was “inactive”.

With `CC(=O)O[C@@H]1C[C@@]23C[C@@]24CC[C@H](OC2OC[C@@H](O)[C@H](O)[C@H]2O)C(C)(C)[C@@H]4CC[C@H]3[C@]2(C)CC3OC4(C[C@@H](C)C3[C@@]12C)OCC1(C)OC14` (stereo not given in full) the Potency [1] was “inactive”, the Potency [2] was “inactive” and the Potency [3] was “inactive”. For the same compound, the Potency [4] was “inactive” and the Potency [5] was “inactive”.

For `CC1(C)CCCC2(C)C1C(O)C=C(CO)C2(O)C(=O)O` (stereo not given), the Potency [1] was “inactive”, the Potency [2] was “inactive” and the Potency [3] was “inactive”. The Potency [4] was “inactive” and the Potency [5] was “inactive”.

With `Nc1c(Br)cc(Br)cc1CNC1CCC(O)CC1` (stereo not given) the Potency [1] was “inactive”, the Potency [2] was “inactive” and the Potency [3] was “inactive”. For the same compound, the Potency [4] was “inactive” and the Potency [5] was “inactive”.

For `C/C=C(/C)C(=O)O[C@H]1C=C(C)C[C@H](OC(=O)c2ccc(O)cc2)C2[C@](O)(C(C)C)CC[C@@]21C` (stereo not given in full), the Potency [1] was “inactive”, the Potency [2] was “inactive” and the Potency [3] was “inactive”. The Potency [4] was “inactive” and the Potency [5] was “inactive”.

For `CC12CCC3c4ccc(O)cc4CCC3C1CCC2OC1OC(C(=O)O)C(O)C(O)C1O` (stereo not given), the Potency [1] was “inactive”, the Potency [2] was “inactive” and the Potency [3] was “inactive”. For the same compound, the Potency [4] was “inactive” and the Potency [5] was “inactive”.

In the case of `CC1=CC(=O)OC(C)(CC(C)(O)C(=O)O)C1` (stereo not given), the Potency [1] is reported as “inactive”, the Potency [2] is reported as “inactive” and the Potency [3] is reported as “inactive”. For the same compound, the Potency [4] was “inactive” and the Potency [5] was “inactive”.

For `COC(=O)[C@H](CC1C=NC=N1)NCC12CC3CC(CC(C3)C1)C2` (stereo not given in full), the Potency [1] was “inactive”, the Potency [2] was “inactive” and the Potency [3] was “inactive”. For the same compound, the Potency [4] was “inactive” and the Potency [5] was “inactive”.

In the case of `C=CC(C)(CC/C=C(\C)CC/C=C(\C)CC(O)/C=C(\C)C(=O)O)O[C@@H]1O[C@H](CO)[C@@H](O)[C@H](O)[C@H]1O[C@@H]1O[C@H](CO)[C@@H](O)[C@H](O)[C@H]1O` (stereo not given in full), the Potency [1] is reported as “inactive”, the Potency [2] is reported as “inactive” and the Potency [3] is reported as “inactive”. The Potency [4] was “inactive” and the Potency [5] was “inactive”.

In the case of `NC1CCC(N[C@@H]2C[C@H]2c2ccccc2)CC1` (stereo not given in full), the Potency [1] is reported as “inactive”, the Potency [2] is reported as “inactive” and the Potency [3] is reported as “inactive”. For the same compound, the Potency [4] was “inactive” and the Potency [5] was “inactive”.

With `COc1cc(/C=C/C(=O)OC2CC3CCC2(C)C3(C)C)ccc1O` (stereo not given) the Potency [1] was “inactive”, the Potency [2] was “inactive” and the Potency [3] was “inactive”. For the same compound, the Potency [4] was “inactive” and the Potency [5] was “inactive”.

In the case of `O=C1N(CC2CCCCN2)CCN1c1ccccc1` (stereo not given), the Potency [1] is reported as “inactive”, the Potency [2] is reported as “inactive” and the Potency [3] is reported as “inactive”. The Potency [4] was “inactive” and the Potency [5] was “inactive”.

With `CC(C)C1=CC2=CCC3[C@](C)(CCC[C@@]3(C)C(=O)O)C2CC1=O` (stereo not given in full) the Potency [1] was “inactive”, the Potency [2] was “inactive” and the Potency [3] was “inactive”. The Potency [4] was “inactive” and the Potency [5] was “inactive”.
